# Laboratory results taken from article PMC7862700, “An all-to-all approach to the identification of sequence-specific readers for epigenetic DNA modifications on cytosine”.
# Tests used:
# Assay in all cases: DAPPL (digital affinity profiling via proximity ligation, sequencing); 10 mM Tris-HCl pH 7.5, 50 mM NaCl, 1 mM DTT, 4% glycerol, room temperature, 30 min; GST-TFs on glutathione beads, 16-mer random dsDNA library, 0.1% formaldehyde crosslink after washing; high values mean tight binding
# FEV = target: T1, FEV (Homo sapiens, UniProt Q99581 1-238); details: protein: recombinant; tags: N-terminal GST; dsDNA, one strand shown
# T1 sequence: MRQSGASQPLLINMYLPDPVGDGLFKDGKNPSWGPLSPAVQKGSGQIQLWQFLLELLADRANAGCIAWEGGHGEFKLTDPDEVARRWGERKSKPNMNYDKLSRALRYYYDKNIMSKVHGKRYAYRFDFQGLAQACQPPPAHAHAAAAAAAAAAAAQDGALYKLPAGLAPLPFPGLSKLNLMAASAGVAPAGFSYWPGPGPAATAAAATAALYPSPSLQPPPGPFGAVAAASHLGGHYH
# Outline: (§1)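 Sequencing on an Illumina NextSeq500 followed washing, crosslinking with 0.1% formaldehyde, proximity ligation (BsaI/T4 ligase, 1 h, 37 °C) and PCR amplification of pools that had been incubated for 30 min at room temperature with 200 nmole of a random double-stranded 16-mer DNA library in Tris/NaCl/DTT/glycerol buffer. Each pool held DNA-barcoded human transcription factors, expressed in yeast as GST fusions and captured on glutathione beads, plus a tag-only sample. Binding signal is a hexamer's read frequency for a factor divided by its frequency in the tag-only sample.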
# ETV5 = ETV5 (Homo sapiens, UniProt P41161 1-510); details: protein: recombinant; tags: N-terminal GST; dsDNA, one strand shown
# ETV5, sequence (P41161 whole entry): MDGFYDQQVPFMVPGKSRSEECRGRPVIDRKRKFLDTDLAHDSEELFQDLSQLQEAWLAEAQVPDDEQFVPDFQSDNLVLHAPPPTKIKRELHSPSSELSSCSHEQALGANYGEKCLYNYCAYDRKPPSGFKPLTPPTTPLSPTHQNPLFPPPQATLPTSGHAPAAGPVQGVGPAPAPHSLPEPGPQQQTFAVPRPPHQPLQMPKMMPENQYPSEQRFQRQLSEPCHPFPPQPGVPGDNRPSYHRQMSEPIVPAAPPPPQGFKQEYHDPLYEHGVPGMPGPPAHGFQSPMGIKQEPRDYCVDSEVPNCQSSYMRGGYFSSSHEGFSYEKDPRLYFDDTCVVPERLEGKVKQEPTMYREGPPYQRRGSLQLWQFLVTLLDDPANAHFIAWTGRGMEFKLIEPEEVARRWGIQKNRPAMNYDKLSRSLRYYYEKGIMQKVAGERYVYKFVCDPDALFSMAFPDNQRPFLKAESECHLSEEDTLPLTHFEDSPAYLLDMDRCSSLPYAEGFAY
# Outline: as §1
# HSF1 = HSF1 (Homo sapiens, UniProt Q00613 1-529); details: protein: recombinant; tags: N-terminal GST; chain copies: 3; dsDNA, one strand shown
# HSF1, sequence (Q00613 whole entry): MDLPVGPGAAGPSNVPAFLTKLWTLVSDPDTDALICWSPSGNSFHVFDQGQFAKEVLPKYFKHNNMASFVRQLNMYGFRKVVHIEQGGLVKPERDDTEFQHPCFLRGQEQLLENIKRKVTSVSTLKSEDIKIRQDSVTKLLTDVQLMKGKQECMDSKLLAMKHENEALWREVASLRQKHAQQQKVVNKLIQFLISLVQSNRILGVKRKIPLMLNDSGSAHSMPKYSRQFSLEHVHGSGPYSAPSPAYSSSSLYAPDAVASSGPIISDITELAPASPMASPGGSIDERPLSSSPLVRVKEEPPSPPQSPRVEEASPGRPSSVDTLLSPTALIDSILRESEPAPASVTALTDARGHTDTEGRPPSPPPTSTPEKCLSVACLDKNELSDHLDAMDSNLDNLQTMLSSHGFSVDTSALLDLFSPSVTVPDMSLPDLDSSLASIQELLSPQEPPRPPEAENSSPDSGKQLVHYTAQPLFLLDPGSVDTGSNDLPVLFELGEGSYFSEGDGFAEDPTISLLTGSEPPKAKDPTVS
# Outline: as §1
# SPIC = target: T2, SPIC (Homo sapiens, UniProt Q8N5J4 1-248); details: protein: recombinant; tags: N-terminal GST; dsDNA, one strand shown
# T2 sequence: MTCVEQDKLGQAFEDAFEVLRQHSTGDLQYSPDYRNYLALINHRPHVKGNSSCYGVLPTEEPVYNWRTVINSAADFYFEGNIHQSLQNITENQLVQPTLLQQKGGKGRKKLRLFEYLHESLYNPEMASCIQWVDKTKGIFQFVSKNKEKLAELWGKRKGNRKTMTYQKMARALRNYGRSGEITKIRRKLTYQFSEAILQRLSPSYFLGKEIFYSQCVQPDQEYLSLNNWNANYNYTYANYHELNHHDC
# Outline: as §1
# ELF4 = ELF4 (Homo sapiens, UniProt Q99607 1-663); details: protein: recombinant; tags: N-terminal GST; dsDNA, one strand shown
# ELF4, sequence (Q99607 whole entry): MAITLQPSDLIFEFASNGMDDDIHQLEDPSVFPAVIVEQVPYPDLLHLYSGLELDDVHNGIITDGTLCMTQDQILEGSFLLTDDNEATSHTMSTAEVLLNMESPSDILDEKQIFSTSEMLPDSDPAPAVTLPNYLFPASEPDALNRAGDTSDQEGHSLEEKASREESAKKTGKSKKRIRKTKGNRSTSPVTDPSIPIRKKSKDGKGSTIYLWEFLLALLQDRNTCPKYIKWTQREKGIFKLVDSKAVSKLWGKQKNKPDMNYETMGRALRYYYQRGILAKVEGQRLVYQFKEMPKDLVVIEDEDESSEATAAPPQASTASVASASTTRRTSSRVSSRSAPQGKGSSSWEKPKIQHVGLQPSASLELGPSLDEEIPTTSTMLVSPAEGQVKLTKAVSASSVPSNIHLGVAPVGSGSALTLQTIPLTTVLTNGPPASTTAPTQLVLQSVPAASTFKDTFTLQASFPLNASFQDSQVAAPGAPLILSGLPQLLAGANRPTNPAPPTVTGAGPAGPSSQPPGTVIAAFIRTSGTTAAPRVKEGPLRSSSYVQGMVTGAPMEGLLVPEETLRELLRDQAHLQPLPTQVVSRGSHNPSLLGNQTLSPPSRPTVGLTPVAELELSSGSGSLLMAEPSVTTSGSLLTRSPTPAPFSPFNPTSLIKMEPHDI
# Outline: as §1
# ELK4 = target: T3, ELK4 (Homo sapiens, UniProt P28324-2 1-405); details: protein: recombinant; tags: N-terminal GST; dsDNA, one strand shown
# T3 sequence: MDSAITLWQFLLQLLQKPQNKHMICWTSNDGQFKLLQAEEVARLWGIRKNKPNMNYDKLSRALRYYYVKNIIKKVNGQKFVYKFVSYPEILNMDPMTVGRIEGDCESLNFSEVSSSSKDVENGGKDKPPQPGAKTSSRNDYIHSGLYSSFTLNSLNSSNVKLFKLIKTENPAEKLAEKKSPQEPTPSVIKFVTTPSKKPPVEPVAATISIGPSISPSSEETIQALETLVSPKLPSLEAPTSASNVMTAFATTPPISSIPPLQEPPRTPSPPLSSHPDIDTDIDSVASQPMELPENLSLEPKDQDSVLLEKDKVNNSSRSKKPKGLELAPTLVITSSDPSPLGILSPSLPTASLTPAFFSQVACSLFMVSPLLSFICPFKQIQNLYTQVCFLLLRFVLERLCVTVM
# Outline: as §1
# ETV2 = target: T4, ETV2 (Homo sapiens, UniProt O00321 1-342); details: protein: recombinant; tags: N-terminal GST; dsDNA, one strand shown
# T4 sequence: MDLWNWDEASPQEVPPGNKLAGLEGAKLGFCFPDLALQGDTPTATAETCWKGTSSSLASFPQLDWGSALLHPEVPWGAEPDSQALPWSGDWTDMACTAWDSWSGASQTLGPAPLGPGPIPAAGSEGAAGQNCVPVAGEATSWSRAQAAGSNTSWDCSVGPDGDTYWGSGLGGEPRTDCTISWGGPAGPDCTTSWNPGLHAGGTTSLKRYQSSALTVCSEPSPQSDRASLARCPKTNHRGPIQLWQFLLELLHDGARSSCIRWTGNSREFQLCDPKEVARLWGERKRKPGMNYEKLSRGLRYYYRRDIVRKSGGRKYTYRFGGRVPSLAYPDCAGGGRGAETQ
# Outline: as §1
# ELF3 = target: T5, ELF3 (Homo sapiens, UniProt P78545 1-371); details: protein: recombinant; tags: N-terminal GST; dsDNA, one strand shown
# T5 sequence: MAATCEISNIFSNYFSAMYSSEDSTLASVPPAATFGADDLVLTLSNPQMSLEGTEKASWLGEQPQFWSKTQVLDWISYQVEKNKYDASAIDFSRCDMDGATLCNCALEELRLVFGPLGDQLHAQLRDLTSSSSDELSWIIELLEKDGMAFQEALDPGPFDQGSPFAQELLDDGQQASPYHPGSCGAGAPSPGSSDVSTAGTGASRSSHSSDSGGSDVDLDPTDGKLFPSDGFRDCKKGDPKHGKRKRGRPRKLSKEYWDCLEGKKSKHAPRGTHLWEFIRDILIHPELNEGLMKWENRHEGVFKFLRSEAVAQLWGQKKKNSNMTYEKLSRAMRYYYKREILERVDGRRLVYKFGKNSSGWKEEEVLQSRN
# Outline: as §1
# ETV1 = ETV1 (Homo sapiens, UniProt P50549 1-477); details: protein: recombinant; tags: N-terminal GST; dsDNA, one strand shown
# ETV1, sequence (P50549 whole entry): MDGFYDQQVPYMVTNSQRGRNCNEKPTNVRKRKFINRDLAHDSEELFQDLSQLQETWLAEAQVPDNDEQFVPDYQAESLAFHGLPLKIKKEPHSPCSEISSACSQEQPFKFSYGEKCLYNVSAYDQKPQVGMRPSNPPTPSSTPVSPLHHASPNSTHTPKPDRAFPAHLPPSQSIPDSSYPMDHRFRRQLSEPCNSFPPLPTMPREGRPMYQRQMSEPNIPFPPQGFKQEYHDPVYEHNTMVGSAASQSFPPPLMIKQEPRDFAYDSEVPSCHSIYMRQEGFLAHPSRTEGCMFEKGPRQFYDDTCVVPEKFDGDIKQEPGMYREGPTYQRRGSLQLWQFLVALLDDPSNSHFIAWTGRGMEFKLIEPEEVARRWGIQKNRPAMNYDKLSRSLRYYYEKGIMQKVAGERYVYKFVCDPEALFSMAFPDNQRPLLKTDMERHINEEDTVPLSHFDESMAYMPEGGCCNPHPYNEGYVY
# Outline: as §1
# ERF = target: T6, ERF (Homo sapiens, UniProt P50548 1-548); details: protein: recombinant; tags: N-terminal GST; dsDNA, one strand shown
# T6 sequence: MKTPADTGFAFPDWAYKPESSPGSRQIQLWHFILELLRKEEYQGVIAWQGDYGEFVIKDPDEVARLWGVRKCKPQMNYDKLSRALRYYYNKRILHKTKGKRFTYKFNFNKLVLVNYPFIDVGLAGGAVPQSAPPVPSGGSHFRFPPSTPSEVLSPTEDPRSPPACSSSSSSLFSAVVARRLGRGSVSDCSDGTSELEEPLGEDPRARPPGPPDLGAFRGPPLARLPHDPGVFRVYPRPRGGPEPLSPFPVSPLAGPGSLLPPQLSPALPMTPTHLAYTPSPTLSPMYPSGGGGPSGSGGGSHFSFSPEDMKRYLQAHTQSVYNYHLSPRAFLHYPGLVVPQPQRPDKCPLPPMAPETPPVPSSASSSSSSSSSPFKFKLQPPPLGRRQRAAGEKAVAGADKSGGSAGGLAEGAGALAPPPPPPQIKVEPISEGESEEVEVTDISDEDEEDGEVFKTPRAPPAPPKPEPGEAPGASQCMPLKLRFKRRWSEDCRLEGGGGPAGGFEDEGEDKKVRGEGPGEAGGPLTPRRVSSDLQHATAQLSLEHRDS
# Outline: as §1
# ETV3L = target: T7, ETV3L (Homo sapiens, UniProt Q6ZN32 1-361); details: protein: recombinant; tags: N-terminal GST; dsDNA, one strand shown
# T7 sequence: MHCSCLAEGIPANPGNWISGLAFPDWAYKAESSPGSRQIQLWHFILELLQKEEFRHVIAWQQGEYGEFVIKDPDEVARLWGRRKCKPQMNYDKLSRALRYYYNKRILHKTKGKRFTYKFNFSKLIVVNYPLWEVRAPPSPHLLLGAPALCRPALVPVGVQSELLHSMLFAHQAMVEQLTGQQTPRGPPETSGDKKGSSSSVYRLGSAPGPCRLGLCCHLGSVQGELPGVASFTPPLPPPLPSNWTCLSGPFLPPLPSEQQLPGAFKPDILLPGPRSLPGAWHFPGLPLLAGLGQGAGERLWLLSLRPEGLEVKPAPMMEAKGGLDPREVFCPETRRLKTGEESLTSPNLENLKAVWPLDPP
# Outline: as §1
# ETS2 = target: T8, ETS2 (Homo sapiens, UniProt P15036 1-469); details: protein: recombinant; tags: N-terminal GST; dsDNA, one strand shown
# T8 sequence: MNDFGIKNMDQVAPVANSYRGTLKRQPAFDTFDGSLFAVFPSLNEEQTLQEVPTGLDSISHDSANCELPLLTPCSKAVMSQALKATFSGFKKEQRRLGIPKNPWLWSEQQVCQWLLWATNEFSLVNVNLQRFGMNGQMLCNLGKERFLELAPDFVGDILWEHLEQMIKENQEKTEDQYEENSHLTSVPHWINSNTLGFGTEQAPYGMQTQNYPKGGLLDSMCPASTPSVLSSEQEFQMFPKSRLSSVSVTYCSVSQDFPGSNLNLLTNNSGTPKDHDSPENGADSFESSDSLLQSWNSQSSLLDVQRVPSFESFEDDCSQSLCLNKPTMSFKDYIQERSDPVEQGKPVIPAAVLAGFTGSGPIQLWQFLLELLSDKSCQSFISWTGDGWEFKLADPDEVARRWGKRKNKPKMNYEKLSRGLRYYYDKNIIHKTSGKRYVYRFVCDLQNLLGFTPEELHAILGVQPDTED
# Outline: as §1
# SPDEF = target: T9, SPDEF (Homo sapiens, UniProt O95238 1-335); details: protein: recombinant; tags: N-terminal GST; dsDNA, one strand shown
# T9 sequence: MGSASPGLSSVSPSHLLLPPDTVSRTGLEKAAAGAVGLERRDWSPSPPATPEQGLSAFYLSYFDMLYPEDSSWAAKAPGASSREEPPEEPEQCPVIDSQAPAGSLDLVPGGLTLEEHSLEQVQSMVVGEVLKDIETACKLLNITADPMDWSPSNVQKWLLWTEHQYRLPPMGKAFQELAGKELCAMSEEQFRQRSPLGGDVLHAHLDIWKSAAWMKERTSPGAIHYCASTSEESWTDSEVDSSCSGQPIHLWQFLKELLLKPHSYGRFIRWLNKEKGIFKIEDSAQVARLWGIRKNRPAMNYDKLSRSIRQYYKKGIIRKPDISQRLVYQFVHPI
# Outline: as §1
# ETV7 = target: T10, ETV7 (Homo sapiens, UniProt Q9Y603 1-341); details: protein: recombinant; tags: N-terminal GST; dsDNA, one strand shown
# T10 sequence: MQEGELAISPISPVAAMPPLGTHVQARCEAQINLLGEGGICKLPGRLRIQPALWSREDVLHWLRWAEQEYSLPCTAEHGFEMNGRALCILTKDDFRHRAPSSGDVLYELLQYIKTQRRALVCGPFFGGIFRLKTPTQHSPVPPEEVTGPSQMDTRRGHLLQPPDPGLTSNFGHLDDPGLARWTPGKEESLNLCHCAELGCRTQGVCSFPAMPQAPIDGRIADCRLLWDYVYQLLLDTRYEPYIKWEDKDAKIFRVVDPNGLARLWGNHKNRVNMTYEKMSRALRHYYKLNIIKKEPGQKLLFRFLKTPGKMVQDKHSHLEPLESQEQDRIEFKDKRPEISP
# Outline: as §1
# ELF5 = target: T11, ELF5 (Homo sapiens, UniProt Q9UKW6-2 1-255); details: protein: recombinant; tags: N-terminal GST; dsDNA, one strand shown
# T11 sequence: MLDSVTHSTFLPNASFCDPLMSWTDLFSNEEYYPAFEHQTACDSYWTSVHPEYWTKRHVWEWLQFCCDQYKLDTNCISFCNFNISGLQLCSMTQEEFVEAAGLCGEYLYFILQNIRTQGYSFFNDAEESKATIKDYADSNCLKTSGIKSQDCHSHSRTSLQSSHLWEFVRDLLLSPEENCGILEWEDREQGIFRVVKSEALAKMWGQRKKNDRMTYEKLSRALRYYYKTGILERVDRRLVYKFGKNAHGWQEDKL
# Outline: as §1
# ETV3 = target: T12, ETV3 (Homo sapiens, UniProt P41162-2 1-143); details: protein: recombinant; tags: N-terminal GST; dsDNA, one strand shown
# T12 sequence: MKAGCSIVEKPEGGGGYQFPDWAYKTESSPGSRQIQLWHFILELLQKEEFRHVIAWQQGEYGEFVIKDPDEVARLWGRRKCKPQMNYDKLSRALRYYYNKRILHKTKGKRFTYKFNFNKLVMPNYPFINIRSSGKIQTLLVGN
# Outline: as §1
# ETV6 = ETV6 (Homo sapiens, UniProt P41212 1-452); details: protein: recombinant; tags: N-terminal GST; dsDNA, one strand shown
# ETV6, sequence (P41212 whole entry): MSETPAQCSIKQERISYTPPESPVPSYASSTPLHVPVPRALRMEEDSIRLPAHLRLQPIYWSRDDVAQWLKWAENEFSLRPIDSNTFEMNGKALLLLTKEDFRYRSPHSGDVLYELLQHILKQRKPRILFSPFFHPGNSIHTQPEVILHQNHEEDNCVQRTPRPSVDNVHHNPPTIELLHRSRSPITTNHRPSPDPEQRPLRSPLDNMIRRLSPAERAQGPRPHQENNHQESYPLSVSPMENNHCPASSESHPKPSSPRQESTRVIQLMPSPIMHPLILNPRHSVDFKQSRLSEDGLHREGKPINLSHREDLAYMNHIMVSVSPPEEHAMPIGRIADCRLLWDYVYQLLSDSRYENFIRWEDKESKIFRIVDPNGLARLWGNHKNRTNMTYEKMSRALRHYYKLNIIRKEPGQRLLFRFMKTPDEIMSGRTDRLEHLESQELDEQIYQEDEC
# Outline: as §1
sequence,measurement,setting,value
TTCCGT,binding signal,FEV,"1.86 fold enrichment (6-mer frequency, TF over GST control)"
same,binding signal,ETV5,"1.99 fold enrichment (6-mer frequency, TF over GST control)"
same,binding signal,HSF1,"1.02 fold enrichment (6-mer frequency, TF over GST control)"
same,binding signal,SPIC,"2.02 fold enrichment (6-mer frequency, TF over GST control)"
same,binding signal,ELF4,"1.67 fold enrichment (6-mer frequency, TF over GST control)"
same,binding signal,ELK4,"1.89 fold enrichment (6-mer frequency, TF over GST control)"
same,binding signal,ETV2,"1.88 fold enrichment (6-mer frequency, TF over GST control)"
same,binding signal,ELF3,"1.74 fold enrichment (6-mer frequency, TF over GST control)"
same,binding signal,ETV1,"1.82 fold enrichment (6-mer frequency, TF over GST control)"
same,binding signal,ERF,"1.61 fold enrichment (6-mer frequency, TF over GST control)"
same,binding signal,ETV3L,"1.85 fold enrichment (6-mer frequency, TF over GST control)"
same,binding signal,ETS2,"1.94 fold enrichment (6-mer frequency, TF over GST control)"
same,binding signal,SPDEF,"1.91 fold enrichment (6-mer frequency, TF over GST control)"
same,binding signal,ETV7,"1.6 fold enrichment (6-mer frequency, TF over GST control)"
same,binding signal,ELF5,"2.76 fold enrichment (6-mer frequency, TF over GST control)"
same,binding signal,ETV3,"2.16 fold enrichment (6-mer frequency, TF over GST control)"
same,binding signal,ETV6,"2.02 fold enrichment (6-mer frequency, TF over GST control)"
